TGFb inhibitor: blocks TGF-b signaling. Potency, µM (highest dose often 46.1 µM), without a hit: at the highest dose activity, negative = inhibition, usual class: inhibitors. 410,000 tested, 1.2% active. HepG2 CAGA-GFP TGF-b/SMAD3 reporter, GFP fluorescence, 18 h; TGF-beta stimulated, 500 pg/mL final; note: % is set by controls: 0 for no effect and ±100 for the full control effect; nearly all actives have a fitted effect of over 65% in size
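HEPG2 CAGA-GFP reporter cells (1000/well, DMEM with 1% FBS) received compounds, then recombinant TGF-beta at 500 pg/mL final for 18 hours at 37 degrees C. Per-cell GFP summed per well was normalised to unstimulated and stimulated DMSO controls before curve fitting.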
Gal4-VP16 FLuc: counter-screen for ROR gamma inhibitors: Gal4-VP16 reporter | 310,000 tested, 3.5% active | AID 2546 | Drosophila S2 Gal4-VP16 UAS-luciferase, luminescence, 20 h | Potency, µM (doses to about 53.6 µM), for the others: at the highest dose activity, negative = inhibition, actives largely listed as inhibitors;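 note: Gal4-VP16 expression switched on by copper sulfate through the metallothionein promoter; % is set by controls: 0 for no effect and ±100 for the full control effect; nearly all actives have a fitted effect of over 50% in size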
HepG2 tox-1: counter-screen for TGF-b inhibitors: cytotoxicity in HepG2 cells; HepG2 CAGA-GFP viability, ATP luminescence, 18 h; Potency, µM (doses to about 46.1 µM), for the others: at the highest dose activity change, negative = cytotoxicity, most hits filed as cytotoxic; 410,000 tested, 0.76% active; AID 588856
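HepG2 CAGA-GFP cells (1000/well, DMEM with 1% FBS) received compound, then TGF-beta at 500 pg/mL final, and were incubated 18 hours at 37 degrees C. Viability was read by CellTiter-Glo luminescence. Media-only wells were set as complete cell-killing and DMSO as no toxicity.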
ATXN viability: reduces viability in counter-screen for ATXN expression inhibitors; S2 cells (HEK-293 line with an ATXN2-luciferase reporter) viability, CellTiter-Fluor protease fluorescence, 24 h; Potency, µM (highest dose often 56.7 µM), most hits filed as cytotoxic; 400,000 tested, 0.49% active; AID 651635; note: nearly all actives have a fitted effect of over 40% in size
ATXN2 expr inh: ATXN2 expression inhibition; Potency, µM (doses to about 57 µM), for inactives: top-dose activity change, negative = inhibition, hits mostly inhibitors; 360,000 tested, 0.72% active; HEK-293 ATXN2-luciferase reporter, luminescence, 24 h; AID 1745845; note: % is set by controls: 0 for no effect and ±100 for the full control effect; nearly all actives have a fitted effect of over 55% in size
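ATXN2-luciferase reporter cells (luciferase flanked by upstream and downstream ATXN2 gene portions) were treated 24 h at 37 °C with compounds at up to 57 uM. SteadyGlo luminescence gave expression; GF-AFC fluorescence gave viability.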
RORgamma inh: ROR gamma (mouse) transcription inhibition | Drosophila S2 Gal4-RORgamma UAS-luciferase reporter, 20 h | Potency, µM (titrated, usually from 53.6 µM), inactives show top-dose activity change, negative = inhibition, usual class: inhibitors | AID 2551 | 310,000 tested, 5.4% active; note: % is set by controls: 0 for no effect and ±100 for the full control effect; nearly all actives have a fitted effect of over 60% in size
Target sequence (P51450 whole entry, looked up, the tested form may be a part): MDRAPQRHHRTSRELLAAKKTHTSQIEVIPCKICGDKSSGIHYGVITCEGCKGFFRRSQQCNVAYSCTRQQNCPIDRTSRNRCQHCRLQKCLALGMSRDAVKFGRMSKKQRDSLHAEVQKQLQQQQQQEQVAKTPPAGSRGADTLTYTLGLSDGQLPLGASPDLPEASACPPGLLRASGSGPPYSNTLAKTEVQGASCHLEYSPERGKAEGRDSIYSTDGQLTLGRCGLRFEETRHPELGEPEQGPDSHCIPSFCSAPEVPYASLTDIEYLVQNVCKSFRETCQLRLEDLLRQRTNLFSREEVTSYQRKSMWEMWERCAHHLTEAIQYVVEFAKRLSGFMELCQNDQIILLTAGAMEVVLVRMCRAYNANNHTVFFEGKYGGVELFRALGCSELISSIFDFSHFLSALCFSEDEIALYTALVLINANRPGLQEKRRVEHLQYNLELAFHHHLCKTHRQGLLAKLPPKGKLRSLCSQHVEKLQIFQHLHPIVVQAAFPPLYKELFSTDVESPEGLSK
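Compounds are pin-transferred onto Drosophila Schneider cells expressing a copper-inducible Gal4–ROR gamma transactivation domain fusion. After 1 hr, copper sulfate is added to 700 uM final; luciferase is read 20 hr later.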
TGFb CAGA inh: TGF-b pathway inhibition, cherry-pick retest | shares compounds with TGFb inhibitor | HepG2 CAGA-GFP TGF-b reporter, GFP fluorescence, 18 h; cells stimulated with TGF-beta, 500 pg/mL | AID 720534 | 1,600 tested, 63% active | Potency, µM (titrated, usually from 46.1 µM), inactives show at the highest dose activity, negative = inhibition, hits mostly inhibitors; note: % is set by controls: 0 for no effect and ±100 for the full control effect; nearly all actives have a fitted effect of over 65% in size
HepG2 tox-2: HepG2 cytotoxicity, TGF-b inhibitor counterscreen; shares compounds with TGFb inhibitor; HepG2 CAGA-GFP viability, ATP luminescence, 18 h; cells stimulated with TGF-beta, 500 pg/mL; Potency, µM (series often up to 46.1 µM), without a hit: at the highest dose activity, negative = cytotoxicity, most hits filed as inhibitors; 1,600 tested, 27% active; note: % is set by controls: 0 for no effect and ±100 for the full control effect; nearly all actives have a fitted effect of over 70% in size
CCL64 TGFb inh: TGF-b inhibition, CCL64 orthogonal assay; shares compounds with TGFb inhibitor; CCL64 CAGA-GFP reporter, TGF-b stimulated, GFP fluorescence, 18 h; Potency, µM (doses to about 46.1 µM), inactives show at the top dose activity, negative = inhibition, usual class: inhibitors; 1,600 tested, 41% active; note: nearly all actives have a fitted effect of over 65% in size
TGFb COP inh: blocks TGF-b signaling in HepG2 COP reporter. shares compounds with TGFb inhibitor. HepG2 COP-GFP TGF-b reporter, GFP fluorescence, 18 h; cells stimulated by added recombinant TGF-beta. Potency, µM (top dose mostly 46.1 µM), for inactives: at the highest dose activity, negative = inhibition, most hits filed as inhibitors. 1,600 tested, 3% active; note: nearly all actives have a fitted effect of over 70% in size
Numbers without * were called inactive; i = inactive; ? = inconclusive; . = no result shown. An excerpt weighted towards active compounds, which were near 6.1% of everything screened. Calls come from the whole dose curve; as a rule, active = well fitted curve in the direction sought with a large enough effect; inconclusive = small, poorly fitted or top-dose-only effect, or another doubt; inactive = no such curve, though single readings can be large; an effect the other way counts as inactive or inconclusive. Potency is the fitted concentration of half-maximal effect.

SMILES | TGFb inhibitor | Gal4-VP16 FLuc | HepG2 tox-1 | ATXN viability | ATXN2 expr inh | RORgamma inh | TGFb CAGA inh | HepG2 tox-2 | CCL64 TGFb inh | TGFb COP inh
COc1ccc(C)cc1NC(=O)c1ccccc1NS(=O)(=O)c1ccc(Cl)s1 | 5.01µM* | ? | -52.9% | i | . | -81.6% | 11.6µM* | ? | 6.51µM* | 45.2%
COCC(=O)Nc1cc(C(=O)NC2C3CC4CC2CC(O)(C4)C3)cc2nc(-c3ccccc3)n(C)c12 (stereo not given) | . | . | . | i | . | . | . | . | . | .
CCOC(=O)N1CCN([N+]([O-])=NOc2cc(ON=[N+]([O-])N3CCN(C(=O)OCC)CC3)c([N+](=O)[O-])cc2[N+](=O)[O-])CC1 | . | . | . | . | 5.0% | . | . | . | . | .
CN(CC1COCCO1)C(=O)c1cnn(-c2ncc3c(n2)-c2ccccc2CC3)c1C1CC1 (stereo not given) | . | . | . | i | . | . | . | . | . | .
CCc1ccccc1NC(=O)CCn1cccn1 | 4.8% | . | 7.3% | i | 6.3% | . | . | . | . | .
NC(=O)[C@H]1CC2(CC(c3cccc(NC(=O)COc4ccc(Cl)cc4)c3)=NO2)CN1C(=O)c1ccc(Cl)cc1 (stereo not given in full) | 17.8µM* | -12.3% | -3.6% | ? | ? | ? | 18.4µM* | -29.4% | 18.4µM* | 22.2%
Cc1cccc(C(=O)Nc2nc(-c3nnn(-c4cc(F)ccc4F)c3C)ns2)c1 | ? | . | -38.0% | i | ? | . | . | . | . | .
COc1ccc(C2=NCCc3cc(OC)c(OC)cc32)cc1 | -7.5% | ? | -4.7% | i | -1.5% | -27.2% | . | . | . | .
Cc1ccc(C)c(OCCC(=O)Nc2cccc(S(=O)(=O)N3CCCCC3)c2)c1 | 12.6µM* | . | -5.1% | i | -8.0% | . | 23.1µM* | -23.5% | ? | 5.8%
COc1cccc2sc(Nc3nc(-c4cc5ccccc5oc4=O)cs3)nc12 | -16.2% | ? | -56.4% | i | -6.3% | ? | . | . | . | .
O=C(Nc1ccccn1)c1ccc([N+](=O)[O-])o1 | 10µM* | ? | -102.1% | i | . | ? | 16.4µM* | ? | ? | 21.7%
O=C(Nc1ccc(F)cc1)C1CCCN(S(=O)(=O)c2cccc3cccnc23)C1 (stereo not given) | -1.5% | 5.5% | -5.9% | ? | -21.4% | 41.5% | . | . | . | .
O=C1NCCN1CCNc1nc(NCc2ccccc2)nc2ccsc12 | 7.94µM* | . | -47.4% | ? | -2.7% | . | 14.6µM* | ? | ? | 49.8%
O=C(Nc1cccc(NC(=O)c2ccccc2Cl)c1)c1ccc([N+](=O)[O-])o1 | 3.55µM* | ? | -89.3% | ? | ? | ? | 1.3µM* | 6.51µM* | 8.2µM* | ?
O=C(CSc1nc(N2CCCCC2)nc(N2CCCCC2)n1)N1CCN(c2ccccc2)CC1 | 6.31µM* | -26.3% | 4.1% | i | -11.1% | -17.2% | 16.4µM* | -8.4% | ? | 4.2%
NC(=O)c1cccc(-c2cnc(N)c(C(=O)c3cccnc3)n2)c1 | 10µM* | . | -27.6% | ? | -38.8% | . | 4.61µM* | 16.4µM* | -101.2% | 33.1%
CCN1C(=O)CC(CC(=O)N2CCCCC2c2nccs2)(c2ccccc2C)C1=O (stereo not given) | . | . | . | i | . | . | . | . | . | .
Cc1cc(NC(=O)CS(=O)(=O)c2cn(Cc3cccc(Br)c3)c3ccccc23)no1 | 10µM* | . | -9.7% | ? | ? | . | 11.6µM* | -14.8% | ? | 31.3%
OCCCn1c(C(CO)Nc2nc(-c3ccc(Cl)cc3)cs2)nc2ccccc21 (stereo not given) | 17.8µM* | . | -28.9% | i | -29.8% | . | 14.6µM* | -28.6% | ? | 10.1%
COc1ccc(S(=O)(=O)N2CCN(C(=O)c3cc4c(s3)CCCC4)CC2)cc1 | ? | . | -0.1% | . | . | . | . | . | . | .
Cc1cnc(SCc2ccccn2)nc1C1CCCN(C(=O)c2ccc3c(c2)OCO3)C1 (stereo not given) | . | . | . | i | . | . | . | . | . | .
COc1cc2c(cc1OC)C(C)N(C(=O)c1cc3c(C)cc(C)cc3[nH]1)CC2 (stereo not given) | 11.2µM* | -28.9% | -28.7% | ? | ? | -7.4% | 16.4µM* | 14.6µM* | ? | 50.6%
N[C@H]1CN(c2c(F)cc3c(=O)c(C(=O)O)cn(C4C[C@@H]4F)c3c2Cl)CC12CC2 (stereo not given in full) | . | . | . | i | -0.5% | . | . | . | . | .
NS(=O)(=O)c1ccc(NC(=S)Nc2ccn(Cc3cccc4ccccc34)n2)cc1 | 12.6µM* | ? | -20.3% | i | -38.5% | 10µM* | 5.8µM* | -29.3% | ? | -6.3%
CCc1ccccc1Oc1nc(NCc2ccccc2)nc2ccsc12 | 11.2µM* | . | -26.0% | i | -18.0% | . | 23.1µM* | ? | 16.4µM* | 30.5%
O=c1c2ccccc2c(=O)n(Cc2ccccc2)n1Cc1ccccc1 | 11.2µM* | -16.6% | -15.6% | i | -21.9% | ? | ? | -29.0% | 18.4µM* | ?
COc1ccc(-n2ccn(Cc3ccc(C)cc3)c(=O)c2=O)cc1OC | 3.0% | . | -31.3% | . | . | . | . | . | . | .
Cc1ccc(S(=O)(=O)N2CC=C(c3ccc(F)cc3)CC2)cc1 | 3.16µM* | ? | 4.9% | ? | -8.4% | 35.5% | ? | -14.2% | 0.5% | -13.5%
Cn1cc([N+](=O)[O-])c(C(=O)Nc2ccc3nc(-c4ccccc4)[nH]c3c2)n1 | 7.94µM* | ? | 24.5% | i | 43.9% | 18.5% | 6.51µM* | ? | 12.0% | 23.4%

Screens as filed in PubChem.
